Data reported in PubChem BioAssay.
Active and inactive are the calls of the source.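 The calls were made as follows: active = inhibition above 20% together with a positive visual image hit; inconclusive = visual image hit but inhibition not above 20%; inactive = no visual image hit.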

test: inhibitors of TNFa-induced NFkB p65 translocation, primary screen, imaging, HUVEC, MLSMR starter and 10KST1 sets (AID 438); details: HUVEC TNFa-induced p65 nuclear translocation; cell count: measured here: nuclei count (cytotoxicity indicator), at 2.08 µM; inhibition: at 2 µM, stronger effect = higher value, 0% TNFa-plus-vehicle, 100% no-TNFa wells;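 also: compound added about 3h40 before a 20 min TNFalpha stimulation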;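 as to inhibition: signal is the nuclear over cytoplasmic p65 intensity ratio per well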

SMILES	cell count	inhibition
Cc1ccc(-c2nnc3c4ccccc4c(C)nn23)cc1S(=O)(=O)N1CCN(C)CC1	640	7.2% (inactive)
CCN(CC)CCCNC1CCS(=O)(=O)C1 (stereo not drawn)	730	-7.4% (inactive)
CN(C)CCCN1C(=O)c2oc3ccc(Cl)cc3c(=O)c2C1c1cccnc1 (stereo not drawn)	611	-3.3% (inactive)
COc1ccc(CCn2c(-c3ccco3)nc3ccccc3c2=O)cc1OC	425	-0.6% (inactive)
O=C(CSc1nnc(-c2ccccc2)o1)N1CCc2ccccc2C1	400	-4.2% (inactive)
Cc1ccccc1NS(=O)(=O)c1cc(C(=O)N2CCCC2)ccc1C	481	-7.1% (inactive)
Nc1c(C(=O)NCc2ccco2)nnn1Cc1ccccc1	277	-13.1% (inactive)
O=C(NCC(c1cccnc1)N1CCN(c2ccc(F)cc2)CC1)OCc1ccccc1 (stereo not drawn)	568	-6.4% (inactive)
CCc1nnc(NC(=O)c2ccc(S(=O)(=O)NCC(C)C)cc2)s1	494	-4.1% (inactive)
O=C(CCNS(=O)(=O)c1ccc(Br)s1)N1CCCCC1	380	0.3% (inactive)
CCCn1c(SCC(=O)NC(C)(C)C)nnc1C(C)C	603	-6.3% (inactive)
CC(CN1CCCCC1)OC(=O)c1ccc2c(c1)OCO2 (stereo not drawn)	639	4.9% (inactive)
CC(C)(C)NC(=O)Cn1nnnc1-c1nonc1N	433	9.2% (inactive)
CC1(C)CC(=O)C(C=NCc2ccc3c(c2)OCO3)=C(O)C1	665	-29.5% (inactive)
CN1CCN(c2nc(-c3ccncc3)nc3ccccc23)CC1	324	-13.1% (inactive)
COc1ccc(S(=O)(=O)NCc2ccc(C(=O)O)cc2)cc1	375	2.2% (inactive)
COc1ccc(CC(=O)Nc2ccc(OC)c(NC(=O)c3ccco3)c2)cc1	580	22% (active)
COc1ccc(NC(=O)C23CCC(C)(C(=O)C2)C3(C)C)cc1 (stereo not drawn)	606	-7.7% (inactive)
Cc1ccc(-c2nc3cc(N)ccc3o2)cc1	463	1.1% (inactive)
COc1cccc(C(=O)Nc2ccc(NC(C)=O)cn2)c1	759	-4.3% (inactive)

SMILES	cell count	inhibition
Cc1cnc(C(=O)Nc2ccc(N3CCN(C(=O)OC(C)(C)C)CC3)cc2)cn1	316	8.7% (inactive)
O=C(CSc1nnnn1C1CCCC1)NCc1ccc2c(c1)OCO2	816	-13.2% (inactive)
CCC(C)(C(=O)NC1CCCC1)N(Cc1cccs1)C(=O)Cc1cccs1 (stereo not drawn)	698	-0.9% (inactive)
CCOc1ccc2c(c1)n(CO)c(=S)n2CO	677	-26.5% (inactive)
CCn1c(CSc2nnc(-c3cccnc3)n2-c2ccccc2C)nc2cc(C(=O)O)ccc21	463	-13.1% (inactive)
CCOC(=O)NC(=O)CSc1nnnn1-c1ccc(Cl)cc1	394	10% (inactive)
Nn1cc(-c2ccccc2)nc1SCC(=O)N1CCN(S(=O)(=O)c2ccccc2)CC1	341	-17.9% (inactive)
COC(=O)C1=C(N)Oc2cc(C)n(Cc3ccncc3)c(=O)c2C1c1cccnc1 (stereo not drawn)	594	-13.5% (inactive)
COC(=O)C1CCN(C(=O)CN2C(=O)NC(CCc3ccccc3)C2=O)CC1 (stereo not drawn)	552	-9.6% (inactive)
O=C(CSc1nnc(C2COc3ccccc3O2)o1)N1CCCc2ccccc21 (stereo not drawn)	438	-1.8% (inactive)
CN(C)S(=O)(=O)N1CCN(C(=O)N(c2ccccc2)c2ccccc2)CC1	352	-3.3% (inactive)
COCC(C)NC(=O)CCS(=O)(=O)c1nc(-c2ccc(OC)cc2)cc(C(F)(F)F)n1 (stereo not drawn)	638	7.9% (inactive)
O=C(NCc1cccnc1)c1ccc(Cl)c(Cl)c1	751	-5% (inactive)
CCN(CC)CCOC(=O)c1cccc(OC)c1	249	4.3% (inactive)
CN1CCN(c2ncnc3c2cnn3-c2ccc(Cl)cc2)CC1	688	-8.5% (inactive)
NC(=O)C1CCN(C(=O)c2cc3n(n2)C(C(F)(F)F)CC(c2ccco2)N3)CC1 (stereo not drawn)	537	-5.4% (inactive)
CC(C)(C)c1ccc2c(c1)OCC(C(=O)O)O2 (stereo not drawn)	448	2% (inactive)
Cc1cc(C)c2c(n1)nn1c(NCCCN3CCOCC3)cc(C)nc21	484	-4.5% (inactive)
Cc1n[nH]c(C)c1N1C(=O)c2cccc3cc(Br)cc(c23)C1=O	476	5.9% (inactive)
